Test results published in PubChem BioAssay AID540276 (National Center for Advancing Translational Sciences (NCATS), 2011).
Among all 300,000 compounds or so, about 5,400 (1.8%) were called active. Inconclusive results (about 28%) are left out. The list comes from a sample in which actives are over-represented; it also holds similar structures and randomly drawn compounds. Unmarked numbers belong to inactive results. Calls come from the whole dose curve; tested in HEK293 cells.

experiment: qHTS for inhibitors of binding or entry into cells for Marburg Virus; details: Marburg virus pseudotyped entry inhibition, cell reporter; series mostly up to 37.8 µM; activity change, negative = inhibition: at the top concentration
% is set by controls: 0 for no effect and ±100 for the full control effect; potency is the fitted concentration of half-maximal effect.

Structure (SMILES) | activity change, negative = inhibition | Potency
Cc1ccc(OCC(=O)Oc2ccccc2[N+](=O)[O-])cc1 | -5.93% | –
COc1ccc(Cc2nnc(SCC(=O)Nc3ccc(C)c(C)c3)o2)cc1OC | – | inactive
Cc1cccc(N(C)C(=O)c2cc3c(=O)[nH]c4ccc(C)cc4c3s2)c1 | – | 3.55 µM (active)
CC(=O)c1cccc(NC(=O)Nc2ccc(C)cc2)c1 | -2.02% | –
Cc1cc(Cl)ccc1OCC(=O)N(Cc1ccc(N(C)C)cc1)C1CCS(=O)(=O)C1 (configuration not stated) | -10% [at 46.1 µM] | –
COc1ccc(OC)c(NC(=O)C2CCCN2S(=O)(=O)c2cccc3nsnc23)c1 (configuration not stated) | -13.2% [at 46.1 µM] | –
CC(C)CC1(C)NC(=O)N(CC(=O)Nc2ccc3c(c2)OCCO3)C1=O (configuration not stated) | 4.78% | –
Cc1ccc(-n2c(-c3ccc([N+](=O)[O-])cc3)nc3ccccc3c2=O)cc1 | -30.2% [at 46.1 µM] | –
Cc1ccc(S(=O)(=O)NCC(=O)Nc2ccc3c(c2)OCCO3)cc1 | 4.18% | –
Cc1cc(C)cc(NC(=O)CCN2C(=O)c3ccccc3C2=O)c1 | -3.01% [at 46.1 µM] | –
Cc1ccc(Nc2ccc(C(N)=O)cc2[N+](=O)[O-])cc1 | -11.4% | –
Cc1ccc(CN(C(=O)c2sc3ccccc3c2Cl)C2CCS(=O)(=O)C2)cc1 (configuration not stated) | -19.4% | –
Cc1ccc2c(c1)N(C(=O)CCC(=O)NCc1ccccc1F)CC(C)O2 (configuration not stated) | -2.34% [at 46.1 µM] | –
COc1ccccc1C(=O)NCCC(=O)NC(C)CCc1ccccc1 (configuration not stated) | 8.66% | –
CCN(CC)c1ccc(NC(=O)c2ccc(Cl)nc2)cc1 | – | 7.08 µM (active)
COc1cccc(/C(C)=N/Nc2ncc(Cl)cc2Cl)c1 | 2.55% | –
O=C1c2ccccc2C(=O)C1C(=O)C1CC1 | 2.92% [at 46.1 µM] | –
COc1ccc(N=C2C=CC(=O)O2)cc1 | -4.62% [at 46.1 µM] | –
CCOc1ccc(S(=O)(=O)N2CCN(C(=S)NCC3CCCO3)CC2)cc1 (configuration not stated) | 22.4% [at 46.1 µM] | –
O=C(Nc1nnc(-c2ccccc2)o1)c1cccc(S(=O)(=O)N2CCOCC2)c1 | – | 12.6 µM (active)
COc1ccc(C2(CNC(=O)Cc3ccc(OC)c(OC)c3)CCCC2)cc1 | -28.1% [at 46.1 µM] | –
COc1ccccc1CNC(=O)c1ccc(N(C)S(=O)(=O)c2ccc(C)cc2)cc1 | 0.594% | –
Cc1ccc(/C=C2\CCn3c2nc2cc(C(=O)O)ccc2c3=O)c(C)c1 | -23.6% [at 46.1 µM] | –
CC(=O)c1c(C)[nH]c(C(=O)COC(=O)c2cccs2)c1C | -11.6% | –
Cc1cc(NC(=O)CSc2nnc(-c3ccco3)n2N)no1 | -29.8% | –
O=C(Nc1ccc(S(=O)(=O)NCC2CCCO2)cc1)c1ccc(F)cc1 (configuration not stated) | 0.454% [at 46.1 µM] | –

Structure (SMILES) | activity change, negative = inhibition | Potency
CCC(C)(NC(=O)c1ccccn1)C(=O)NC1CCCCC1 (configuration not stated) | -6.35% | –
NC(=S)NN=C1CCCC(C(F)(F)F)C1 (configuration not stated) | -2.75% | –
O=C1CC(c2ccccc2)C(c2ccccc2)=NN1 (configuration not stated) | 0.609% [at 46.1 µM] | –
CN(C)CCCNC(=O)/C=C/c1ccc(OCc2c(F)cccc2Cl)cc1 | – | 3.98 µM (active)
CCc1ccc(NC(=O)CN2C(=O)C(c3ccccc3)=NC23CCCCCC3)cc1 | -30.3% [at 46.1 µM] | –
CCN(CC)CCCC(C)n1c2nc(=O)[nH]c(=O)c-2nc2cc(Cl)ccc21 (configuration not stated) | – | 5.62 µM (active)
COc1ccc(CCn2ccc(O)c(Cc3ccc(Cl)cc3Cl)c2=O)cc1OC | – | 3.98 µM (active)
O=C1CC2(CCCC2)C(=O)N1CN1CCN(S(=O)(=O)c2ccc(F)cc2F)CC1 | -2.46% | –
COc1ccccc1CNC(=O)[C@@H]1CCCN1C(=O)[C@@H]1Cc2ccccc2CN1C(=O)OC(C)(C)C | -17.4% [at 46.1 µM] | –
Cc1ccnc(NC(=O)c2ccoc2C)c1 | 10.2% | –
O=C(CN1CCCCCC1)N1c2ccccc2Sc2ccc(C(F)(F)F)cc21 | – | 18.3 µM (active)
CC1CCCCC1NC(=O)COc1ccc(C#N)cc1 (configuration not stated) | -11.3% | –
O=C(COC(=O)c1cccnc1Cl)Nc1ccc(S(=O)(=O)N2CCOCC2)cc1 | -6.23% [at 46.1 µM] | –
Cn1c(N)cc(=O)n(C)c1=S | -7.14% | –
CC1CN(C(=S)SCC(=O)c2ccccc2)CC(C)O1 (configuration not stated) | -3.47% | –
COc1ccc(C)cc1NC(=O)CSc1nnc2ccc(-c3ccccn3)nn12 | 22.8% [at 46.1 µM] | –
S=C(c1ccccc1)N1CCCC1 | 27% | –
Cc1cccc(NC(=O)/C=C/c2ccc3c(c2)OCO3)n1 | – | 6.51 µM (active)
O=C(OC12CC3CC(CC(C3)C1)C2)c1ccc(NCc2cc(O)ccc2O)cc1 | – | 4.47 µM (active)
Cn1nnnc1SCC(=O)Nc1sccc1C(N)=O | -3.85% | –
O=C(CN1CCc2ccccc2C1)Nc1cccc(S(=O)(=O)N2CCOCC2)c1 | – | inactive
CCOc1ccc(C(=O)Nc2c3c(nn2-c2ccccc2)CS(=O)(=O)C3)cc1 | -5.01% | –
COc1cccc2c1C(=O)c1c(O)c3c(c(O)c1C2=O)CC(O)(C(C)=NNC(=O)c1ccc(Cl)c(Cl)c1)CC3OC1CC(N)C(O)C(C)O1 (configuration not stated) | – | 0.447 µM (active)
NC(=O)Nc1cccc(C(F)(F)F)c1 | -9.89% | –
COC(=O)c1ccc(C(=O)NC2CC(C)(C)Cc3c2cnn3-c2ccc(F)cc2)nc1 (configuration not stated) | -10.5% | –
CCN(CC)CCCC(C)Nc1ccnc2cc(Cl)ccc12 (configuration not stated) | – | 5.62 µM (active)
